Screens from PubChem.
Only some compounds are listed: those with a hit (about 3.9% of all), similar ones and a draw of the others.
SARS 3CLpro inh – SARS-CoV 3CLpro protease inhibition | hit rate 0.14% among 290,000 | AID 1706 | P0C6X7 | inhibition, % at 6 µM | recombinant SARS-CoV 3CLpro, quenched FRET peptide cleavage; in the data active = inhibition above about 12%
BoNT F protease – inhibitors of Botulinum neurotoxin F light chain protease; Multiplex microsphere protease cleavage assay, flow cytometry; inhibition, % at 10 µM; hit rate 0.22% among 360,000; in the data active = inhibition above about 35%, passing the limit was not always enough; inconclusive = no clear call, values can overlap the other calls; also: plate controls were buffer without enzyme for full effect and enzyme alone for no effect
BoNT-A LC inh2 – BoNT A light chain protease inhibition | inhibition, % at 10 µM | hit rate 0.17% among 360,000 | AID 588499 | multiplex microsphere protease substrate cleavage, flow cytometry; also: plate controls were buffer without enzyme for full effect and enzyme alone for no effect
Anthrax LF inh2 – anthrax lethal factor protease inhibition; P15917; multiplex microsphere protease cleavage assay, LF; inhibition, % at 10 µM; hit rate 0.12% among 360,000; also: plate controls were buffer without enzyme for full effect and enzyme alone for no effect
Target sequence (P15917 whole entry, looked up): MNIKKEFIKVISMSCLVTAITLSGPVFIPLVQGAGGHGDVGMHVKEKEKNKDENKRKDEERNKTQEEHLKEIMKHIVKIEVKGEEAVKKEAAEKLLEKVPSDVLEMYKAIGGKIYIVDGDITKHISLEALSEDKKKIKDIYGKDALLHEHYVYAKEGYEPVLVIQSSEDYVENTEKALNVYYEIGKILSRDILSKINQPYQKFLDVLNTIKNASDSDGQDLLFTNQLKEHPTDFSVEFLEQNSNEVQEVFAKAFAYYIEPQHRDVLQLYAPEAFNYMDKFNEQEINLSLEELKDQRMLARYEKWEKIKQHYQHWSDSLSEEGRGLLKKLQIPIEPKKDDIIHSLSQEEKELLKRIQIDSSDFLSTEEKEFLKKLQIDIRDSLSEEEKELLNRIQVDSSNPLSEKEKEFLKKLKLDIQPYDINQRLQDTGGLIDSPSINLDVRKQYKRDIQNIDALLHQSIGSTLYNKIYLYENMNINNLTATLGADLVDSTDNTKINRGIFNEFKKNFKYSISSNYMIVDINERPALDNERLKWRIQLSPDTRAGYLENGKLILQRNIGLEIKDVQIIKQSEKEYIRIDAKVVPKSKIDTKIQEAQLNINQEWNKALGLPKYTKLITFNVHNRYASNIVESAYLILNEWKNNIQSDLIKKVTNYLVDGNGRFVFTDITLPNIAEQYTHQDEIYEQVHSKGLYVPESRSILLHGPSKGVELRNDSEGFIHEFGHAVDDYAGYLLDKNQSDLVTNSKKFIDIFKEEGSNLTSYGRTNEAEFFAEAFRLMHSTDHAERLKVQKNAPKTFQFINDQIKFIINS
Bead autofluor – flagged as autofluorescent in microsphere protease counterscreen | fluorescence intensity (concentration not given with the values) | hit rate 3.1% among 360,000 | compound autofluorescence counterscreen, microsphere flow cytometry; active compounds read high; in the data active = fluorescence intensity above about 16000; inconclusive = no clear call, values can overlap the other calls
CCHFV vOTU inh – CCHFV vOTU protease inhibition; Pep-AMC fluorescence; inhibition, % at 11.5 µM; hit rate 0.55% among 370,000; AID 651958; in the data active = inhibition above about 30%; also: 0% = vehicle wells with enzyme and 100% = no enzyme wells
* = called active by the depositor; ? = inconclusive; . = not tested or not shown. Rule as the data show it, unless noted: active = inhibition above about 30%; inconclusive = no clear call, values can overlap the other calls; inactive = below that.

SMILES | SARS 3CLpro inh | BoNT F protease | BoNT-A LC inh2 | Anthrax LF inh2 | Bead autofluor | CCHFV vOTU inh
CN1CCN(c2ccc([N+](=O)[O-])cc2NC(=O)c2ccccc2)CC1 | -0.7 | -2.8 | ? | -4.1 | 16981* | -0.5
COc1ccc(/C(C)=C2/SC(=S)N(CCC(=O)O)C2=O)cc1 | -1.2 | 2.4 | ? | 1.0 | 19144* | 11.4
CN(C)CCOc1ncnc2c1oc1ccccc12 | -7.2 | 2.9 | 3.0 | 0.2 | 18425* | -9.6
CCOC(=O)N1CCN(C(=O)COc2ccc(Br)cc2Cl)CC1 | 0.4 | -2.5 | ? | -1.0 | 20543* | 9.7
Brc1ccc(-c2nc(-c3ccccc3)no2)o1 | -1.4 | 1.7 | 2.2 | -1.4 | 22544* | -6.7
COc1ccc2ccccc2c1CN1CCN(C)CC1 | -1.2 | 7.2 | ? | -16.6 | 19346* | -1.3
CCCCCCCCN1C(=O)[C@@H](CC(=O)NCC2CCCCC2)C[C@@]2(C(=O)OC)C1=C[C@H](C1CCCC1)O[C@@H]2C | . | . | . | . | . | -6.2
COc1cc(-c2nnc(SCc3cc(=O)oc4cc(O)c(O)cc34)o2)cc(OC)c1OC | 1.6 | 6.5 | 7.9 | -5.6 | 21137* | 8.3
O=C(CSc1nc(O)cc(=O)n1-c1ccccc1)NCc1ccccc1 | -5.2 | -1.3 | -1.5 | -0.8 | 16693* | 6.5
O=C(Nc1cc([N+](=O)[O-])ccc1N1CCCC1)c1ccccc1 | 5.1 | -0.7 | 0.0 | -3.2 | 4138 | -4.8
CN(C)c1nc(N2CCN(c3ccccc3)CC2)c(C#N)c(=O)o1 | 6.2 | -4.2 | 0.4 | -3.6 | 5550 | -2.2
CC(=O)c1sc(NC(=O)C=C(C)C)nc1C | -0.5 | -2.7 | -2.2 | -5.0 | 17371* | 7.0
Cc1cccc(N(CC(=O)NC2CCCC2)C(=O)CS(=O)CC(=O)Nc2ccc3c(c2)OCO3)c1 (centres undefined) | 3.1 | -10.6 | ? | -2.0 | 22772* | -11.5
COc1ccccc1CNC(=O)CCCN1C(=O)COc2ccc(C)cc21 | 0.0 | -4.8 | 0.9 | -3.5 | 11784 | -2.0
Cc1cccc(NC(=O)C2CC(=O)OC23CCCCC3)c1 (centres undefined) | -1.6 | 5.2 | 0.2 | 1.0 | 4534 | 8.9
COc1ccc(-n2c(COc3ccccc3)nnc2SCc2ccc(C#N)cc2)cc1 | -1.2 | -1.8 | -0.4 | -6.6 | 19781* | 6.1
Cc1ccc2sc3ccc(NC(=O)c4ccccc4Cl)cc3c(=O)c2c1 | 0.2 | 4.0 | 8.0 | 11.3 | 22506* | -5.6
O=C(c1ccc(Br)cc1)N1CCCC(c2nc(-c3cccs3)no2)C1 (centres undefined) | 2.1 | -4.1 | -0.4 | -6.6 | 3850 | 2.5
CCc1ccc(-c2cn(-c3nc(C)cc(C)n3)c(=N)o2)cc1 | -3.0 | -3.3 | -1.0 | -2.4 | 23477* | 10.7
Cc1ccc(-n2c(SCC(=O)N/N=C/C=C\c3ccccc3[N+](=O)[O-])nnc2-c2ccccc2)cc1 | . | . | . | . | . | 6.3
CN(CCc1ccccn1)C(=O)c1cc2ccccn2n1 | . | . | . | . | . | -4.4
COc1ccc(NC(=O)NNC(=O)CCn2nc(C)c([N+](=O)[O-])c2C)cc1OC | . | . | . | . | . | -3.3
Cc1cc(C)n(CC(C)NCc2cn[nH]c2-c2cccc3ccccc23)n1 (centres undefined) | 1.0 | -1.6 | -0.4 | 1.3 | 4538 | 7.8
COC(=O)[C@H](CC(C)C)N(CCCc1cn(CC2CCCCC2)nn1)S(=O)(=O)c1ccccc1Br | . | . | . | . | . | 11.6
CCNc1ccc(Br)cc(C(=O)/C=C/c2ccc(Cl)cc2Cl)c1=O | 0.8 | 28.2 | ? | 43.3* | 17500* | 11.0
SMILES | SARS 3CLpro inh | BoNT F protease | BoNT-A LC inh2 | Anthrax LF inh2 | Bead autofluor | CCHFV vOTU inh
CSc1nnc(C)c(=O)[nH]1 | -0.9 | -8.1 | -4.8 | -1.6 | 25237* | -7.8
O=C(Nc1ccc(S(=O)(=O)Nc2nccc(C3Cc4ccccc4C(=O)O3)n2)cc1)c1ccccc1 (centres undefined) | 4.5 | 2.5 | 0.9 | -2.3 | 23166* | -11.1
CC(c1ccccc1)n1cc(C(=O)N2CCCN(Cc3ccccc3)CC2)nn1 (centres undefined) | . | . | . | . | . | 6.0
O=C(c1ccc2ccccc2c1)N1CCN(c2ccccc2)CC1 | -2.6 | -0.8 | ? | -0.7 | 19676* | 2.4
CC1CCCC(NC(=O)CCn2c(=O)oc3ccccc32)C1C (centres undefined) | 0.7 | 0.2 | 0.8 | -4.2 | 22573* | -3.0
COc1ccc(NS(=O)(=O)c2ccc3c(c2)CCC(=O)N3)c(OC)c1 | -2.7 | -1.2 | -0.2 | 1.5 | 16726* | .
CCOC(=O)C1=c2s/c(=C\c3ccncc3)c(=O)n2C(N)=C(C(=O)OC)C1c1ccncc1 (centres undefined) | 6.3 | -5.6 | -0.8 | -4.7 | 4918 | -13.1
CCc1cc2c(nc1CC)CCCN2CCOC | . | . | . | . | . | -51.3
C#CCNC(=O)C[C@H]1C[C@@]2(C(=O)OC)C(=C[C@H](C3CCCC3)O[C@@H]2C)N(Cc2ccc(Cl)cc2Cl)C1=O | . | . | . | . | . | 6.2
COc1ccc(NC(=S)NCc2ccccn2)cc1OC | -1.8 | -4.5 | 0.0 | -1.4 | 3113 | 7.2
